This is an account of results in the supplement of paper PMC6555819.

The test system of this test is PPARg:RXRa 30nM:10nM, anti-RXR (NR concentration 30 nM, RXRa partner concentration 10 nM). Briefly: PBM binding z-score (relative to random genomic background probes); higher = stronger binding; sequences stand for … in GC…GCGATTGACAGCGTAGAATGAAGG
A digest of the protocol: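 Each nuclear receptor dimer, without ligand, was incubated for 1 h on custom Agilent 4×180K protein-binding microarrays. Binding was detected with antibodies against each partner (one per run), and scanned fluorescence was regression-normalized. The binding z-scores are referenced to random human genomic background probes.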
As for ATCTCTAGGTAAAGATAGTTCTGTGAATGCAAAT, the PBM binding z-score amounted to 0.378.
Next, CGTCCAGGGTCAGAGAGGTCAGTGAATGCCGAGT: 1.19.
As to TCTAGTTGGTCACGGAGGTCACACCCGACGGGTA, the PBM binding z-score is 3.5.
As to TCATATAGGTAAATGCTAAGTGAAAGTCCGATCT, the PBM binding z-score stood at 3.9.
The value for TCTGCTAGGTCAGCTGGTCAGCTAACGAGCTGCC was 1.12.
The value for CTACCAAGGTGAACAAGGGCGTTGATTACTATTC was -0.0752.
Next, AGTCAAAGTTCAAGACGAGGTAACGTAAAGCACG: 3.81; GCTGCTAGGTCAGGTTGATCAGCTAACGGGTACG: -0.231.
CCTTACGGGTCAAGGTTTTAGCACGGGTGGTACG returned a PBM binding z-score of 1.43.
As for TGAATGAGGTTATGAGATCAGGGAACGTTGCAAA, the PBM binding z-score is 0.899.
Next, AGAACGAGGGCACGCTGAGTTCATAGCAGAGTAG: 0.373; AGTCAAAGTTCACTAGGTAACCTAAGATTCAGCT: 4; GTACCAAGGTGAATAGGTCGTGGATGAGTAGGCG: 0.297.
The value for CTCCAAAGGTCGTGCTCAGGTGAGTATACCAAAC was 1.3; that for TGATATAGGTAAACAGGTGAAAGTCCGTAAGTTA was 1.65.
Sequence TCTATTAGTAGATTAGGGCAACCGAAACAGCGGA gave a PBM binding z-score of 3.45.
For the sequence CGTCCAAGGTCATAGGAGGTCAGTGAGGACAGAT, the PBM binding z-score was determined as 2.52.
The value for TCTCGGAGGACACGGAAGGTCAGAGCTCGACATC was 2.23.
